One assay relates to AAK1. Set-up: species or system human, MV4-11 + K-562 + COLO205 + SK-N-BE2 + OVCAR-8. The settings on record: read-out: apparent Kd, n = 1.
A further assay has as its target Q6ZSR9 (human, UniProt Q6ZSR9). Set-up: species or system MV4-11 + K-562 + COLO205 + SK-N-BE2 + OVCAR-8. The settings on record: read-out: apparent Kd, compound concentrations: 100 nM and 1000 nM (sheet 'Samples'), n = 1.
The next assay relates to CLK1. Set-up: species or system human, MV4-11 + K-562 + COLO205 + SK-N-BE2 + OVCAR-8. The settings on record: read-out: apparent Kd, compound concentrations: 100 nM and 1000 nM (sheet 'Samples'), n = 1.
A further assay has as its system CLK4. Further details: species or system human, MV4-11 + K-562 + COLO205 + SK-N-BE2 + OVCAR-8. The settings on record: read-out: apparent Kd, compound concentrations: 100 nM and 1000 nM (sheet 'Samples'), n = 1.
The test system of the next assay is GSK3A. Set-up: species or system human, MV4-11 + K-562 + COLO205 + SK-N-BE2 + OVCAR-8. Particulars: read-out: apparent Kd, compound concentrations: 100 nM and 1000 nM (sheet 'Samples'), n = 1.
Another assay relates to GSK3B. Further details: species or system human, MV4-11 + K-562 + COLO205 + SK-N-BE2 + OVCAR-8. Particulars: read-out: apparent Kd, compound concentrations: 100 nM and 1000 nM (sheet 'Samples'), n = 1.
The test system of the next assay is MELK. Set-up: species or system human, MV4-11 + K-562 + COLO205 + SK-N-BE2 + OVCAR-8. Particulars: read-out: apparent Kd, compound concentrations: 100 nM and 1000 nM (sheet 'Samples'), n = 1.
In another assay the test system is NUAK1. Further details: species or system human, MV4-11 + K-562 + COLO205 + SK-N-BE2 + OVCAR-8. Particulars: read-out: apparent Kd, compound concentrations: 100 nM and 1000 nM (sheet 'Samples'), n = 1.
In the next assay the test system is BMP2K. Further details: species or system human, MV4-11 + K-562 + COLO205 + SK-N-BE2 + OVCAR-8. Particulars: read-out: apparent Kd; compound concentrations: 100 nM and 1000 nM (sheet 'Samples'), CATDS: 1.9243702463248E-2; n = 1.
The test system of a further assay is CSNK2A1;CSNK2A3. Set-up: species or system human, MV4-11 + K-562 + COLO205 + SK-N-BE2 + OVCAR-8. Particulars: read-out: apparent Kd, compound concentrations: 100 nM and 1000 nM (sheet 'Samples'), n = 1.
The test system of another assay is CSNK2A2. Further details: species or system human, MV4-11 + K-562 + COLO205 + SK-N-BE2 + OVCAR-8. Particulars: read-out: apparent Kd, compound concentrations: 100 nM and 1000 nM (sheet 'Samples'), n = 1.
A further assay deals with PAK4. Set-up: species or system human, MV4-11 + K-562 + COLO205 + SK-N-BE2 + OVCAR-8. The settings on record: read-out: apparent Kd; compound concentrations: 100 nM and 1000 nM (sheet 'Samples'), CATDS: 3.0355378859093798E-2; n = 1.
The next assay concerns PKN1. Further details: species or system human, MV4-11 + K-562 + COLO205 + SK-N-BE2 + OVCAR-8. Particulars: read-out: apparent Kd; compound concentrations: 100 nM and 1000 nM (sheet 'Samples'), CATDS: 8.6733801464620904E-3; n = 1.
The next assay relates to PRKAG1. Set-up: species or system human, MV4-11 + K-562 + COLO205 + SK-N-BE2 + OVCAR-8. The settings on record: read-out: apparent Kd, compound concentrations: 100 nM and 1000 nM (sheet 'Samples'), n = 1.
The next assay has as its system RET. Set-up: species or system human, MV4-11 + K-562 + COLO205 + SK-N-BE2 + OVCAR-8. Particulars: read-out: apparent Kd; compound concentrations: 100 nM and 1000 nM (sheet 'Samples'), CATDS: 2.5699150815533801E-2; n = 1.
Another assay relates to SIK2. Further details: species or system human, MV4-11 + K-562 + COLO205 + SK-N-BE2 + OVCAR-8. Particulars: read-out: apparent Kd; compound concentrations: 100 nM and 1000 nM (sheet 'Samples'), CATDS: 1.23582822640132E-2; n = 1.

Molecules are shown by their SMILES. Like-named read-outs stand apart in the source and are kept apart here.

Q6ZSR9, sequence (Q6ZSR9 whole entry, looked up): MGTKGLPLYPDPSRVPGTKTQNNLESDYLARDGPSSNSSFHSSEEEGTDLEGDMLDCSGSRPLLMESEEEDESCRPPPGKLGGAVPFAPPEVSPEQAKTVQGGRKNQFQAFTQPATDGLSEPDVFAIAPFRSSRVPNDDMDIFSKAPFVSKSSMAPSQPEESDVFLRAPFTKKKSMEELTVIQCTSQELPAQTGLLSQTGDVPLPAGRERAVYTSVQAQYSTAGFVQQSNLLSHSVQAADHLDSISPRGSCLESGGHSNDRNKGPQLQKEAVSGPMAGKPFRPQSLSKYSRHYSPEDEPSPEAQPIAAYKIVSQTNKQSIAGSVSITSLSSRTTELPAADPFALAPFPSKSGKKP

With `COc1cc(Nc2nccc(N3CCC(NC(=O)c4cccc(NC(C)=O)c4)C3)n2)cc(OC)c1OC` (stereo not shown) [GSK1379754A], the potency estimated from few doses in the assay with AAK1 (compound concentrations: 100 nM and 1000 nM (sheet 'Samples'), CATDS: 0.175205708840038) was 410 nM; with Q6ZSR9 (CATDS: 0.171045295105965), 426 nM.
On to `c1cnn2ncc(-c3ccnc(Nc4ccc5c(c4)OCCO5)n3)c2c1` [GW806290X], for which the potency estimated from few doses with AAK1 (compound concentrations: 100 nM and 1000 nM (sheet 'Samples'), CATDS: 2.3873616537329799E-2) was 1080 nM; in the assay with CLK1 (CATDS: 6.6494036250362598E-2), 106 nM; in the assay with CLK4 (CATDS: 9.8127081360261201E-2), 57.2 nM; in the assay on GSK3A (CATDS: 3.86716280658417E-2), 308 nM; in the assay on GSK3B (CATDS: 6.1886578646693099E-2) it was 121 nM; in the assay with MELK (CATDS: 1.9268078616401899E-2), 2360 nM. The potency estimated from few doses in the assay with NUAK1 (CATDS: 2.7516933063414101E-2) is 713 nM; with Q6ZSR9 (CATDS: 2.3514563204250299E-2), 1130 nM.
In the case of `O=C(O)C(F)(F)F.O=c1[nH]ccc2nc(N[C@@H]3CCNC3)nc(Nc3ccc4c(c3)S(=O)(=O)CC4)c12` [GSK2181306A], the potency estimated from few doses was 800 nM with AAK1 (compound concentrations: 100 nM and 1000 nM (sheet 'Samples'), CATDS: 1.0213142208507E-2); 190 nM with BMP2K; 1760 nM in the assay on CLK4 (CATDS: 8.1810149624153006E-3); 11.3 nM in the assay on CSNK2A1;CSNK2A3 (CATDS: 0.112951755046268); 6.46 nM in the assay on CSNK2A2 (CATDS: 0.17006619432900399); 213 nM in the assay with GSK3A (CATDS: 1.81293399995681E-2). Moreover, the potency estimated from few doses in the assay on GSK3B (CATDS: 1.53717620719534E-2) was 296 nM; with MELK (CATDS: 8.8391559742386702E-3), 1290 nM; in the assay with NUAK1 (CATDS: 6.4011411937308901E-2), 25.9 nM; in the assay on PAK4 it was 85 nM; with PKN1, 1380 nM; with PRKAG1 (CATDS: 1.1132465742589101E-2), 629 nM. In addition, the values for the potency estimated from few doses in the assay with Q6ZSR9 (CATDS: 1.2146463936907201E-2), in the assay with RET and in the assay with SIK2 were 503 nM, 113 nM and 483 nM, respectively.
Regarding `CCn1c(-c2cccnc2O)nc2cnccc21` [SB-736715], the potency estimated from few doses in the assay with AAK1 (compound concentrations: 100 nM and 1000 nM (sheet 'Samples'), CATDS: 1.3866746573900799E-2) is 1530 nM; in the assay with PRKAG1 (CATDS: 1.40543588651099E-2) it was 1490 nM.
As for `NC(=O)c1cc(-c2ccccc2)cc2c(C3CCNCC3)c[nH]c12` [GSK301362A], the potency estimated from few doses in the assay with AAK1 (compound concentrations:100 nM and 1000 nM (sheet 'Samples')) is 1980 nM.
For `O=C1N=C(NCCCc2ccccc2)S/C1=C\c1ccc2ncccc2c1` [RO4493941-000], the potency estimated from few doses with AAK1 (compound concentrations: 100 nM and 1000 nM (sheet 'Samples'), CATDS: 6.7611203009870793E-2) is 1120 nM; with CLK1 (CATDS: 8.49411754848379E-2) it was 528 nM; in the assay on CLK4 (CATDS: 0.15877377246004401), 105 nM; in the assay with CSNK2A1;CSNK2A3 (CATDS: 0.35522502931524602), 22 nM; in the assay with CSNK2A2 (CATDS: 0.347313618598384), 22.8 nM; with Q6ZSR9 (CATDS: 7.1931032695021699E-2), 898 nM.

The values above are taken from article PMC11062922 (Nature Chemical Biology, 2023).
